Screen size: about 69,000 compounds; about 8,600 (12%) showed an effect of 50% or more. This is one part of a sample in which strong results are shown more often than they occur.

In this assay the test system is Plasmodium berghei. Put plainly: Screen against P. berghei liver stage (PbLuc), transformed with Luciferase, at 10uM. The conditions noted are these: tested at 10 uM. The class given is functional, HepG2.
On to `O=C(NC1CCCCC1)N1CCc2onc(COc3cccnc3)c2C1`, for which the INHIBITION is listed as 40.4%. The same measure for `O=C(NC1(c2cccc(F)c2)CCOCC1)c1ccoc1`: 18.5%; for `C=Cn1ncc(CN2C[C@@H]3C[C@@H](O)CN3C[C@H]2Cc2ccccc2)c1C`: 13%. In the case of `CS(=O)(=O)N[C@@H]1CN(Cc2ccco2)C[C@@H]2CCCO[C@@H]21` it was 5.96%; in that of `Fc1cccc(Oc2nccnc2C2CCN(C3CCOCC3)CC2)c1`, 52.7%. With `Cc1nc(CNC(C)c2ccc(S(=O)(=O)N(C)C)cc2)no1` (configuration not stated), the INHIBITION was 45.7%.

Consider `O=C1[C@@H]2CCN(Cc3ccccn3)C[C@@H]2OCCN1c1ccccc1`, for which the INHIBITION is given as 10.1%.

As to `Cc1cnc(CN(C)C2CCN(CC(=O)Nc3nccs3)C2)o1` (configuration not stated), the INHIBITION is on record as 9.14%. In the case of `CCN(CC)S(=O)(=O)N(Cc1cccc(C)c1)Cc1ccccn1` it was 9.63%; in that of `CCC(CO)N(Cc1ccsc1)CC1CC1` (configuration not stated), 50.7%; in that of `Cc1nn(C)cc1CN1CCCCCC1c1ccc(Cl)cc1` (configuration not stated), 13.6%. For `CN(Cc1ccc(C(=O)O)cc1)C(=O)c1sccc1OC(F)F`, the INHIBITION is 52.5%. On to `CC(C)C1CN(C(=O)c2cccs2)CCS1` (configuration not stated), for which the INHIBITION is 29.5%.

As to `CC(C)N1CCOCC2(CN(Cc3nccs3)CCO2)C1` (configuration not stated), the INHIBITION was 10.3%. The same measure for `O=C(NCc1ccco1)[C@@H]1CCO[C@@H]2CCN(CC3CC3)C[C@@H]21`: 67.2%. Regarding `CN1CCN(Cc2cn3c(n2)CN(Cc2ccccn2)CC3)CC1`, the INHIBITION is recorded as 24.9%. For `Cn1cc2ncn([C@H]3CCN(Cc4ccccc4)C3)c(=O)c2n1`, the INHIBITION was -25.1%.

For `CCN1CC2(CCC1=O)CCN(Cc1nncn1C)CC2`, the INHIBITION is recorded as 17%.

Take `O=c1cc2c(nn1CN1CCN(c3ccc(F)cc3)CC1)CCC2`: the INHIBITION is -6.53%. The same measure for `COCCOc1ccc(NC(=O)C2CC(=O)N(C(C)C)C2)cn1` (configuration not stated): -21.8%. For the molecule `COc1ccc(CN(C)[C@@H]2COC[C@H]2c2ccc(F)cc2)c(OC)c1`, the INHIBITION was found to be 59.9%.

Regarding `COc1c(C2CCCN2C(=O)c2cscn2)c(C)nn1C` (configuration not stated), the INHIBITION is 38.8%.

Turning to `COc1ccccc1OCCn1c(C)c(C)oc1=O`, the INHIBITION is given as 48.2%. In the case of `Cc1nn(C)c(N2CCOCC2)c1CNCc1ccccc1CO` it was -25.9%; in that of `CN(CCN1CCOCC1)S(=O)(=O)CC1CCCC1`, 38.7%; in that of `Cc1ncsc1-c1nnc(C2CCN(Cc3ccc(Cl)cc3)CC2)o1`, 76.8%.

For the molecule `CN(C)C(=O)CCCn1ccc(NC(=O)NCc2cccc(F)c2)n1`, the INHIBITION is 13.8%.

In the case of `CN(C)[C@@H]1CN(Cc2cccnc2)C[C@H]1c1cn(C)c2ccccc12`, the INHIBITION came out at 23.69%. As for `FC1(F)CCN(Cc2ccccn2)CC12CCN(c1cnccn1)C2` (configuration not stated), the INHIBITION was 34%. As to `Cc1nc2c(c(C)c1CC(=O)Nc1ccnn1C(C)C)c(=O)[nH]n2C`, the INHIBITION is listed as -1.33%. For the molecule `Cc1ccc(Oc2cc(F)ccc2O[C@@H]2CCC[C@@H](N)[C@H]2O)cc1`, the INHIBITION stood at 94.1%. In the case of `O=C(NCC1CCCO1)c1cc(-c2cccnc2)c2cnccc2n1` (configuration not stated) it was 31.3%; in that of `COc1c(C2CCCN2Cc2cc(C)no2)c(C)nn1C` (configuration not stated), 0.938%; in that of `COC(=O)C(C)NCc1ccc2[nH]c(C)c(C)c2c1` (configuration not stated), 46.4%. In the case of `COc1ccc(CC2CN(C(=O)c3coc(C)n3)CCO2)cc1` (configuration not stated) it was 9.05%; in that of `CC1CCN(CCCNC(=O)NC(C)c2nncn2C)CC1` (configuration not stated), 52.3%; in that of `CC(=O)Nc1ccc(Oc2ccc(CN3CCCC3)cc2F)cc1`, 45.1%. In the case of `COc1cccc(CNC(=O)c2cc(C)nc(N3CCCCC3)n2)c1` it was 4.97%.

As for `O=C(CCNCc1cccc(O)c1)N1CCc2sccc2C1`, the INHIBITION worked out at 81.2%.

`COC(=O)NCc1cc2n(n1)CCCN(C(C)=O)C2`: the INHIBITION is listed as 9.3%. As to `Cc1cccc(CN2C(=O)CO[C@@H]3CN(C4CCOCC4)C[C@H]32)c1`, the INHIBITION amounted to -18.2%. In the case of `Cc1nc(C)c(CN2CCC(N(C)Cc3nnc(C4CC4)o3)C2)s1` (configuration not stated) it was -21.9%; in that of `Cc1ccc(C(=O)N2CCCn3nc(CCC(=O)O)cc3C2)cc1Cl`, 52.5%. In the case of `CN(C(=O)c1cn(C)cn1)[C@@H]1CCC[C@@H](Oc2ccccc2)[C@@H]1O` it was 60.5%; in that of `Cc1nn(C)cc1CN1CCc2c(nc(-c3ccccn3)[nH]c2=O)C1`, 38.8%; in that of `COC(=O)C(C)(C)NC(=O)C1CC(=O)N(CC2CC2)C1` (configuration not stated), 25.1%. In the case of `O=C(NCC(=O)N1CCCC1Cc1cccc(F)c1)C1CCCC1` (configuration not stated) it was 7.19%; in that of `Cc1nc(C)n(C2CCCN(C(=O)CCOc3cccc(F)c3)C2)n1` (configuration not stated), 33.3%; in that of `CCCn1nc(C)c(C(=O)N[C@@H]2CC[C@@H](N3CCCC3)[C@@H]2O)c1C`, 1.65%.

For `CCOc1ccc(C#N)cc1NCC(=O)NC(=O)NC`, the INHIBITION worked out at 2.3%. In the case of `CCOC(=O)N1CCN(C(=O)c2sc(-c3ccncc3)nc2C)CC1` it was 24%. In the case of `CCCSc1ncc(Cl)c(C(=O)NC(CCSC)C(=O)O)n1` (configuration not stated) it was 26.3%; in that of `O=S(=O)(C1CC1)N1CCOC2(CCCN(c3cccc(F)c3)C2)C1` (configuration not stated), -57.1%. The same measure for `Cc1csc(C2CCCN(C(=O)Cn3ccccc3=O)C2)n1` (configuration not stated): -17.6%. Turning to `CCNC(=O)CCCC(=O)N1CCc2cc(Cl)cc(Cl)c2C1`, the INHIBITION was -4.52%. On to `N#Cc1c(F)cccc1N1CCCC(C(=O)Nc2nccs2)C1` (configuration not stated), for which the INHIBITION came out at -1.85%.

For the molecule `Cc1c(C2CC(=O)Nc3c2cnn3C(C)(C)C)cnn1C` (configuration not stated), the INHIBITION was -56.7%. As to `COc1ncccc1NC(=O)NCC1CC1`, the INHIBITION worked out at 12.2%. The same measure for `CS(=O)(=O)NC[C@H]1OC[C@@H]2CCN(Cc3ccc(F)cc3)C[C@@H]21`: -16.2%; for `CN1CCN(CC2CC2)C(=O)c2cnc(N3CCOCC3)nc21`: 26.3%; for `O=C(c1cccs1)N1CCC2(CC1)CN(c1ccsc1)C(=O)CO2`: 22.9%. In the case of `CCCN(Cc1ccc(OC)nc1)Cc1ccccc1OC` it was 37.8%; in that of `O=C(NCc1cc2ccccc2s1)c1cc(CN2CCCC(O)C2)on1` (configuration not stated), 50.8%; in that of `Cc1n[nH]c(SCC(=O)NC(c2ccccn2)C(C)C)n1` (configuration not stated), 58.7%. The same measure for `COCC(=O)N1CCC2(CC1)CN(S(C)(=O)=O)Cc1ccccc1O2`: 14.94%; for `CC(NC(=O)N1CCC2(C1)OCCO2)c1cccc(Cl)c1` (configuration not stated): 5.58%. `Cc1ccc2cc(C(=O)N3CCN(S(C)(=O)=O)CC3)[nH]c2c1`: the INHIBITION was -11.4%. With `O=C(CSCC1CC1)N1C[C@H]2CC[C@@H](C1)N(Cc1ccccn1)C2=O`, the INHIBITION worked out at 17%.

On to `O=C1CC(NCc2cnc(-c3cccs3)nc2)CN1c1ccccc1` (configuration not stated), for which the INHIBITION is 8.92%. The same measure for `COc1c(CNC2CCc3cc(F)ccc32)c(C)nn1C` (configuration not stated): 35.8%; for `Fc1cnc(N2CC[C@@H](N3CCOCC3)[C@@H]2Cc2cccnc2)nc1`: 43.8%; for `Cc1ccc(C(=O)O)c(N2Cc3cnc(C(C)(C)C)nc3C2)n1`: -7.27%. The same measure for `Cc1noc(C)c1CN(C)Cc1nc(N)c2ccccc2n1`: 20.9%; for `CCN(CC)C(=O)c1nnsc1-c1ccccc1`: 7.25%; for `Cc1oncc1C(=O)N1CC[C@@H]2[C@@H]1CC(=O)N2Cc1cccnc1`: 8.66%. The same measure for `O=C(CN1CC(c2nc(-c3ccco3)no2)C1)NCCc1ccccc1`: -63.6%; for `COCC1CCCN(c2cncc(OCc3ccccc3)n2)C1` (configuration not stated): 26.5%. In the case of `Cc1cnc2cc(C3CCN(C(=O)c4ccncc4)CC3)[nH]c2n1`, the INHIBITION is 38.8%. `Cc1nc(C)n(CC2CCCN2CC(=O)NC2CCOCC2)n1` (configuration not stated): the INHIBITION worked out at 38.5%. In the case of `CNc1ccnc(N(C)Cc2cc(-c3cccs3)n[nH]2)n1` it was 88.4%; in that of `O=C(NCCN1CCCCC1)C(c1ccccc1)N1CCCC1` (configuration not stated), -22.1%. The same measure for `CC(=O)c1cc(Br)cc(F)c1OCC(=O)NC1CC1`: -3.72%; for `CN(C)C(=O)N1CCCC2(CCN(Cc3ccc(Cl)c(F)c3)C2)C1` (configuration not stated): 16.9%. In the case of `COCCNc1ccc(CC2CCCN(C3CCOCC3)C2)nn1` (configuration not stated) it was 7.71%. As for `Cc1ccc(CNc2cc3c(cc2Cl)NC(=O)CO3)cc1C`, the INHIBITION came out at 56%.

Turning to `CC(C)OCc1nn(C)c2c1CCN(CC1CC1)C2`, the INHIBITION was 32.5%. The same measure for `O=C(NCCc1cccs1)NC1CCN(c2ncccn2)CC1`: -89%; for `COCCN1CCC1c1cc(NC2CCCC2)nc(C)n1` (configuration not stated): 4.41%. The same measure for `COC(=O)CNC(=O)Cn1ccc2ccc(F)cc21`: 13.9%; for `Cc1n[nH]c(SCC(=O)N[C@@H](C)C(N)=O)n1`: 4.41%; for `CN(C)S(=O)(=O)N1C[C@H]2CC[C@@H](C1)N(CCC(=O)NCc1ccco1)C2`: 66.9%. The same measure for `Cc1nc2c(c(=O)n1C)CCN(C(=O)CCc1ccccc1O)CC2`: 14.3%; for `Cc1nnc(SCC(=O)NCc2ccc3c(c2)CCC(=O)N3)n1C`: 58.2%; for `CSc1ccc(C2CC(=O)Nc3c2c(=O)[nH]n3C(C)C)cc1` (configuration not stated): 19.8%.

Regarding `CC(C)CN1C(=O)C2(CCN(Cc3ccsc3)C2)c2ccccc21` (configuration not stated), the INHIBITION amounted to 32.2%. As to `Cc1nc(CNCC2CN(C)CCO2)cs1` (configuration not stated), the INHIBITION is 51.6%.

For the molecule `COc1cc(C(=O)NS(=O)(=O)c2cccc(C#N)c2)ccc1C`, the INHIBITION is 14.4%. In the case of `C=C(C)COc1ccccc1C(=O)NCCCc1nnn[nH]1`, the INHIBITION came out at 31.2%. In the case of `CNC(=O)CN1CCCC(Cc2ccccc2OC)C1` (configuration not stated) it was 59%. Regarding `Cc1cccc(CN2CCCC2(C(N)=O)c2cnccn2)n1` (configuration not stated), the INHIBITION stood at 42.4%.

For the molecule `COc1ccccc1OC1(C(=O)O)CCN(c2nccnc2OC)CC1`, the INHIBITION came to 3.03%. In the case of `CCN1CCCC(C)(C(=O)NCc2nnnn2-c2ccccc2)C1` (configuration not stated) it was -1.7%; in that of `O=C(CCC(=O)Nc1nnc(C2CCCCC2)s1)NCC1CCCO1` (configuration not stated), 18.4%; in that of `Cc1ccccc1Oc1ncccc1CNS(C)(=O)=O`, 0.139%. The same measure for `Cc1noc(C)c1CS(=O)(=O)C(C)C(=O)N(C)c1ccccc1` (configuration not stated): 11.5%. In the case of `NCC1CCC(C(NC(=O)c2ccccn2)c2ccccn2)CC1` (configuration not stated) it was 24.4%; in that of `Cn1ccnc1-c1nc(N2CCCCC2)ncc1-c1ccccc1F`, 54.8%.

The record behind these values is ChEMBL document CHEMBL4513216, “Probing the Open Global Health Chemical Diversity Library for Multistage-Active Starting Points for Next-Generation Antimalarials” (ACS Infect Dis, 2020).
